Vif inh: HIV Vif inhibition. HEK293T cells, Vif self-association by quenched fluorescence, imaging, 24 h. inhibition, % at 7.49 µM. 340,000 tested, 0.35% active; in the data active means inhibition above about 50%, passing the limit was not always enough; inconclusive means no clear call, values can overlap the other calls; inactive means below about 31%
PvdQ acylase: blocks Pseudomonas aeruginosa PvdQ acylase activity; purified PvdQ acylase, fluorescence plate reader; inhibition, % at 10 µM; 340,000 tested, 0.063% active; in the data active means inhibition above about 30%, passing the limit was not always enough; inconclusive means no clear call, values can overlap the other calls
ERp5 block: inhibitors of human ERp5; Q15084; 350,000 tested, 0.05% active; inhibition, % at 9.99 µM; ERp5 insulin aggregation, absorbance 650 nm, 90 min; AID 651711;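 active means mean replicate inhibition above about 25%, with every replicate also reaching it, limit read from the data, passing the limit was not always enough; inconclusive means only one of those two criteria met; inactive means neither criterion met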
PDI inh: PDI (human) enzyme inhibition; inhibition, % at 10 µM; 350,000 tested, 0.052% active; PDI insulin aggregation turbidity, A650, 90 min; AID 588391;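 active means mean inhibition across replicates of 30% or more, whatever share of single replicates reach that level; inconclusive means mean inhibition below 30% while every single replicate reaches 30%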
Target sequence (P07237 whole entry, looked up): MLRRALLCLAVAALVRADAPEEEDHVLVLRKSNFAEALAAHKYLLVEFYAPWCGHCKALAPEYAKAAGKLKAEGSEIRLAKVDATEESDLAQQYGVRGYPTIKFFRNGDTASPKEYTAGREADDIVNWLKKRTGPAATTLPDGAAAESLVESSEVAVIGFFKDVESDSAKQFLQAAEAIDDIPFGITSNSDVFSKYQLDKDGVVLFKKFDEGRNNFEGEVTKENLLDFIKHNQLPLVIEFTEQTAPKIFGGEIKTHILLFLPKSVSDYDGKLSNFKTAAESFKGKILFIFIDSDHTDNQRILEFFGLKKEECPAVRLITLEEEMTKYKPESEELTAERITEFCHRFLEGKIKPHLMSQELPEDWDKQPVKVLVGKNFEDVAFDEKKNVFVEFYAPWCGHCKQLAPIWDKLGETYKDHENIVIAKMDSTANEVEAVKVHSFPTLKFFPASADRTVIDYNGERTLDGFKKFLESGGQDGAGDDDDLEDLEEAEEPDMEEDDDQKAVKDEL
AI-2 QS modul: modulators of Vibrio harveyi AI-2 quorum sensing system; Vibrio harveyi JMH597 AI-2 luminescence/OD600 ratio, 9 h; stronger effect = lower value; strain lacks LuxN and CqsS sensors; 0 = neutral-control median; 300,000 tested, 0.4% active; AID 2094; activity change, % at 7.5 µM; in the data active means activity change below about -75%, passing the limit was not always enough; inconclusive means no clear call, values can overlap the other calls;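 further: luminescence divided by OD600 gain over 9 h not by final OD600 alone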
JMH597 growth rt: retest: blocks Vibrio harveyi JMH597 growth. shares compounds with AI-2 QS modul. OD600 absorbance, 9 h; lacks LuxN and CqsS sensors. growth inhibition, % at 7.5 µM. 750 tested, 1% active. AID 2726;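 active means every replicate shows growth inhibition above 50%; inconclusive means at least half, but not all, replicates pass that cutoff; inactive means fewer than half of replicates pass it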
BB721 const-QS lum: retest counter-screen: BB721 constitutive quorum sensing luminescence decrease | shares compounds with AI-2 QS modul | Vibrio harveyi BB721 luminescence, 9 h | inhibition, % at 7.5 µM | 750 tested, 95% active;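 active means inhibition above about 80% in every replicate, not just on average, limit read from the data; inconclusive means at least half of replicates past the limit, but not all; inactive means fewer than half of replicates past the limit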
BB721 growth: retest: inhibitors of Vibrio harveyi BB721 growth. OD600 absorbance, 9 h. 750 tested, 3% active. AID 2728. shares compounds with AI-2 QS modul. growth inhibition, % at 7.5 µM;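 active means every replicate shows growth inhibition above 50%; inconclusive means at least half but not all replicates above 50% inhibition; inactive means under half of replicates above 50% inhibition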
JMH597 AI-2 mod: Vibrio harveyi AI-2 signaling luminescence modulation – JMH597 strain, confirmation. shares compounds with AI-2 QS modul. Vibrio harveyi JMH597 AI-2 quorum sensing luminescence, 9 h; luxN and CqsS knockout, AI-2 only. inhibition, % at 7.5 µM. 750 tested, 97% active. AID 2736;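 active means every replicate shows more than 75% inhibition of signal versus neutral control wells; inconclusive means half to three quarters of replicates exceed 75% inhibition; inactive means fewer than half of replicates exceed 75% inhibition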
Large screens that a line does not name were inactive (follow-up assays come after a bar, where shown). The list is not random: actives were taken first. Their share in the collection is about 0.64%.

CC(C)C(=O)NC(c1ccccc1)c1cc([N+](=O)[O-])c2cccnc2c1O (stereo not given)	none
Cc1ccccc1-c1ccc(=O)n(CC(=O)Nc2ccc(S(=O)(=O)N(C)C)cc2)n1	AI-2 QS modul -87 | JMH597 growth rt inactive | BB721 const-QS lum 93 | BB721 growth inactive | JMH597 AI-2 mod 96
COc1ccc(Cc2nc(-c3cccc(C)c3)no2)cc1	AI-2 QS modul -80 (no result: ERp5 block) | JMH597 growth rt inactive | BB721 const-QS lum 94 | BB721 growth inactive | JMH597 AI-2 mod 96
O=C(c1ccccn1)N1C[C@@H]2[C@H](c3ccccc31)[C@@H](CO)N2C(=O)C1CCCCC1	none (no result: Vif inh, PvdQ acylase, PDI inh, AI-2 QS modul)
COc1cc(NC(=O)CN2C(=O)CN(C)C2=O)c(C)cc1[N+](=O)[O-]	none
CO[C@@H]1CN(C)C(=O)c2cc(NC(=O)c3ccccc3F)ccc2OC[C@H](C)NC[C@H]1C	none (no result: Vif inh, PvdQ acylase, PDI inh, AI-2 QS modul)
O=C(Nc1ccc(F)cc1)N1C[C@H]2[C@@H](c3ccccc31)[C@H](CO)N2C(=O)c1ccccc1	none (no result: Vif inh, PvdQ acylase, PDI inh, AI-2 QS modul)
COc1ccc(NC(=O)CCCCCn2nnc3ccccc3c2=O)cc1OC	none
CC(C)(C)c1ccc(OCC(O)CN2CCc3ccccc3C2)cc1 (stereo not given)	AI-2 QS modul -82 (no result: PvdQ acylase) | JMH597 growth rt inactive | BB721 const-QS lum 81 | BB721 growth inactive | JMH597 AI-2 mod 88
CC(C)(C)c1csc(NC(=O)Cn2cnc3ccccc3c2=O)n1	AI-2 QS modul -95 (no result: ERp5 block) | JMH597 growth rt inactive | BB721 const-QS lum 97 | BB721 growth inactive | JMH597 AI-2 mod 98
O=C(Cn1cnc2ccccc2c1=O)N/N=C/c1ccc(Br)cc1	none
O=C1CCCCC1Nc1ccc([N+](=O)[O-])cc1 (stereo not given)	none (no result: AI-2 QS modul)
O=C(/C=C/c1cccc(F)c1)NCc1ccc2c(c1)OCO2	AI-2 QS modul -88 | JMH597 growth rt inactive | BB721 const-QS lum 96 | BB721 growth inactive | JMH597 AI-2 mod 97
O=C(Cn1c(=O)oc2cc(S(=O)(=O)N3CCCC3)ccc21)NCc1ccccn1	AI-2 QS modul -97 | JMH597 growth rt inactive | BB721 const-QS lum 99 | BB721 growth inactive | JMH597 AI-2 mod 99
COc1ccc(C(=O)Cn2nnc(-c3cccs3)n2)cc1	AI-2 QS modul -81 (no result: ERp5 block) | JMH597 growth rt inactive | BB721 const-QS lum 93 | BB721 growth inactive | JMH597 AI-2 mod 96
CCS(=O)(=O)N1CCC2(CC1)CN(Cc1cccnc1)[C@@H](CO)c1c2c2ccc(OC)cc2n1C	none (no result: Vif inh, PvdQ acylase, PDI inh, AI-2 QS modul)
COc1ccc(CNC(=O)c2cc(-c3cc(C)ccc3O)n[nH]2)cc1	AI-2 QS modul -79 | JMH597 growth rt inactive | BB721 const-QS lum inconclusive | BB721 growth inactive | JMH597 AI-2 mod 84
COc1ccccc1N1CCN(C(=O)c2cccc(N3C(=O)NC4CC3(C)Oc3c(OC)cccc34)c2)CC1 (stereo not given)	AI-2 QS modul -83 | JMH597 growth rt inactive | BB721 const-QS lum inactive | BB721 growth inactive | JMH597 AI-2 mod inactive
Cc1ccc(-c2cc(NC(=O)c3ccccc3[N+](=O)[O-])n[nH]2)cc1	AI-2 QS modul -95 | JMH597 growth rt inactive | BB721 const-QS lum 97 | BB721 growth inactive | JMH597 AI-2 mod 98
CC(C)NC(=O)N[C@@H]1C[C@@H]2O[C@H](CO)CC[C@@H]2O[C@@H]1CCc1ccc(-c2ccc(F)cc2)cc1	none (no result: Vif inh, PvdQ acylase, PDI inh, AI-2 QS modul)
CC(=O)c1ccc(NC(=O)CCCCCn2nnc3ccccc3c2=O)cc1	none
CC1(C)CC(=O)C=C(Nc2cc(-c3ccccc3)[nH]n2)C1	AI-2 QS modul -79 (no result: ERp5 block) | JMH597 growth rt inactive | BB721 const-QS lum 90 | BB721 growth inactive | JMH597 AI-2 mod 94
C[C@H](CO)N1C[C@H](C)[C@H](CN(C)C(=O)NC2CCCCC2)Oc2ccc(NS(=O)(=O)c3cn(C)cn3)cc2C1=O	none (no result: Vif inh, PvdQ acylase, PDI inh, AI-2 QS modul)
O=C(Nc1cc(-c2ccccc2)[nH]n1)c1ccc(Cl)cc1	AI-2 QS modul -82 | JMH597 growth rt inactive | BB721 const-QS lum 96 | BB721 growth inactive | JMH597 AI-2 mod 96
CO[C@H]1CN(C)C(=O)c2ccc(NC(=O)c3cc(C)on3)cc2OC[C@@H](C)N(C)C[C@@H]1C	none (no result: Vif inh, PvdQ acylase, PDI inh, AI-2 QS modul)
O=C(OC1CCCCC1)c1ccc(NC(=O)c2ccco2)cc1	AI-2 QS modul -79 (no result: ERp5 block) | JMH597 growth rt inactive | BB721 const-QS lum 85 | BB721 growth inconclusive | JMH597 AI-2 mod 90
Cc1cccc(NC(=S)NCc2ccc3c(c2)OCO3)c1	none (no result: ERp5 block)
O=C(Nc1cccc(C(F)(F)F)c1)C1CCN(S(=O)(=O)c2cccnc2)CC1	AI-2 QS modul -83 | JMH597 growth rt inactive | BB721 const-QS lum 92 | BB721 growth inactive | JMH597 AI-2 mod 94
Cc1cccc(NC(=O)NCc2ccc3c(c2)OCO3)c1	AI-2 QS modul -87 | JMH597 growth rt inactive | BB721 const-QS lum 96 | BB721 growth inactive | JMH597 AI-2 mod 96
O=C([C@@H]1[C@@H](CO)[C@@H]2Cn3c(ccc(C4=CCCC4)c3=O)[C@@H]2N1Cc1nccs1)N1CCOCC1	none (no result: Vif inh, PvdQ acylase, PDI inh, AI-2 QS modul)
CCc1ccc(CNC(=O)Cn2nc(-c3ccc(C)cc3)ccc2=O)cc1	AI-2 QS modul -79 (no result: Vif inh, PvdQ acylase, ERp5 block, PDI inh) | JMH597 growth rt inactive | BB721 const-QS lum 90 | BB721 growth inactive | JMH597 AI-2 mod 94
O=C(C1CCOCC1)N1CC(=O)N2[C@H](CO)[C@H](c3ccc(C#CC4CCCC4)cc3)[C@@H]2C1	none (no result: Vif inh, PvdQ acylase, PDI inh, AI-2 QS modul)
COc1ccc(Cc2nc(-c3ccccn3)no2)cc1	AI-2 QS modul -88 (no result: ERp5 block) | JMH597 growth rt inactive | BB721 const-QS lum 95 | BB721 growth inactive | JMH597 AI-2 mod 96
CC(=O)N(C)C[C@@H]1Oc2ncc(C#Cc3ccncc3)cc2C(=O)N([C@@H](C)CO)C[C@H]1C	none (no result: Vif inh, PvdQ acylase, PDI inh, AI-2 QS modul)
Cc1ccc(NC(=O)C2CCN(S(=O)(=O)c3cccnc3)CC2)cc1C	AI-2 QS modul -89 | JMH597 growth rt inactive | BB721 const-QS lum 95 | BB721 growth inactive | JMH597 AI-2 mod 96
O=C(/C=C/c1ccccc1Cl)NCc1cccs1	AI-2 QS modul -93 (no result: Vif inh, ERp5 block) | JMH597 growth rt inactive | BB721 const-QS lum 97 | BB721 growth inactive | JMH597 AI-2 mod 98
Cc1ccccc1-c1ccc(=O)n(CC(=O)Nc2ccc(-n3cnnn3)cc2)n1	none
CNc1nc(SCC(=O)Nc2ccc(Cl)c(Cl)c2)nc(N2CCOCC2)n1	AI-2 QS modul inconclusive | JMH597 growth rt inactive | BB721 const-QS lum inactive | BB721 growth inactive | JMH597 AI-2 mod inactive
O=C(Nc1ccc2c(c1)OCO2)OCc1ccccc1	AI-2 QS modul -93 | JMH597 growth rt inactive | BB721 const-QS lum 98 | BB721 growth inactive | JMH597 AI-2 mod 98
CCC(=O)Nc1ccc2c(c1)C(=O)N(C)C[C@H](OC)[C@H](C)CN(C(=O)CC1CC1)[C@@H](C)CO2	none (no result: Vif inh, PvdQ acylase, PDI inh, AI-2 QS modul)
COCC(=O)N(C)C[C@H]1Oc2ncc(C#Cc3ccc(F)cc3)cc2C(=O)N([C@H](C)CO)C[C@@H]1C	none (no result: Vif inh, PvdQ acylase, PDI inh, AI-2 QS modul)
CS(=O)(=O)Nc1ccc2c(c1)[C@H]1C[C@@H](CC(=O)NCc3ccccc3)O[C@H](CO)[C@H]1O2	none (no result: Vif inh, PvdQ acylase, PDI inh, AI-2 QS modul)
COc1cccc2c1OC1(C)CC2NC(=O)N1c1cccc(C(=O)N2CCN(c3ccccn3)CC2)c1 (stereo not given)	none (no result: ERp5 block)
